# Laboratory results: PubChem BioAssay (NCATS)
# Values without a mark were called inactive. Results filed as inconclusive are left out. Activity calls are given as the source filed them. Unless noted, calls follow the shape of the dose curve; as a rule, active = well fitted curve in either direction with a large enough effect (not every such curve was filed as active); inconclusive = small, poorly fitted or top-dose-only effect, or another doubt; inactive = flat fitted curve, though single readings scatter.
# Columns and labels:
# [1] = biological target: Lysosomal acid glucosylceramidase (Homo sapiens) (UniProt P04062); assay: Glucocerebrosidase-p2 (AID 348; in the data active = potency below about 10 µM; also: potency is read from the fitted curve at half-maximal effect); conditions: purified GBA, blue fluorogenic substrate, 40 min
# Outline: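 Compounds titrated from 0.6 nM upwards against 0.2 nM enzyme in pH 5.9 citric acid/KH2PO4, taurocholate, tween-20; blue fluorogenic substrate 80 uM, 40 min room temperature, stopped and read Ex 365/Em 440 for AC50.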
# [2] = AP1 Signaling Pathway (AID 357); conditions: ME-180 AP-1-bla reporter, EGF-induced, beta-lactamase ratio, 5 h; at 7.69 µM (top of the series) unless noted;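 also: ME-180 reporter cells stimulated with EGF at its EC50 level; % is scaled to controls: 0 for no effect and ±100 for the full control effect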
# Outline: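 AP-1-bla ME-180 cells, Opti-MEM + 0.5% dialyzed FBS, plated overnight 37 °C. Cpd titration + EC50 EGF, 5 h 37 °C. CCF4 2.5 h RT; ex 405, em 460/530 ratio → %activity, AC50.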
# [3] = NFAT Signaling Pathway (AID 444); conditions: Jurkat NFAT-bla M1, carbachol, beta-lactamase ratio, 5 h; at 7.69 µM (top of the series) unless noted;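 also: carbachol stimulus at about its EC50 of 1 µM final; % is scaled to controls: 0 for no effect and ±100 for the full control effect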
# Outline: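 Jurkat cells with NFAT-driven β-lactamase reporter and co-expressed M1 receptor, stimulated with carbachol (final 1 uM, ~EC50), compound titration, 5 h at 37 °C. CCF4 loaded 1 h at RT; 460/530 nm ratio gave %activity and AC50.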
# [4] = Stat Signaling Pathway (AID 446); conditions: ME-180 SIE beta-lactamase reporter, IL-6 stimulated, 5 h; at 7.69 µM (top of the series) unless noted;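 also: ME-180 cervical cancer cells given 40 pM IL-6 alongside compound; SIE-controlled beta-lactamase reporter measured as 460/530 nm FRET emission ratio; % is scaled to controls: 0 for no effect and ±100 for the full control effect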
# Outline: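 Reporter line: ME-180 cervical carcinoma, SIE-beta-lactamase. Treatment: compound with 40 pM IL-6, 5 hrs, 37 C, in low-serum OPTI-MEM with 10 mM HEPES pH 7.3. Detection: 460/530 nm fluorescence.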
# [5] = biological target: Glucocorticoid receptor (Homo sapiens) (UniProt P04150); assay: GR-GFP Redistribution (AID 450;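 active = compounds whose dose series gives a full or clear partial fitted curve of increased nuclear translocation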; also: potency is read from the fitted curve at half-maximal effect); conditions: U2OS GR-GFP nuclear translocation, laser cytometry, 2 h
# [6] = biological target: Glucocorticoid receptor (Homo sapiens) (UniProt P04150); assay: GR-EFC Redistribution (AID 451; calls by dose curve; also: potency is read from the fitted curve at half-maximal effect); conditions: CHO-K1 GR-EFC translocation, beta-gal luminescence, 2 h
# Outline: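 CHO-K1 cells expressing nuclear EA and GR-ED fragments of b-gal; compounds titrated up to 46 uM final, 2 h at 37 C. GR nuclear translocation read as complemented b-gal luminescence after 1 h RT detection.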
# [7] = biological target: Mitogen-activated protein kinase 10 (Mus musculus) (UniProt Q61831); assay: JNK3 AlphaScreen Assay (AID 530); conditions: JNK3 lysate, c-Jun phosphorylation; series mostly up to 11.4 µM;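 also: kinase came from lysate of stimulated human HepG2 cells; signal reports phosphorylation of biotinylated GST-cJun 1-79 at Ser73 with 10 µM ATP; % is scaled to controls: 0 for no effect and ±100 for the full control effect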
# Outline: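 qHTS format: compounds tested as titrations against IL-1beta/TNF-alpha-activated HepG2 lysate JNK3 with biotin-GST-cJun substrate and 10 uM ATP at room temperature. Loss of anti-phospho-cJun AlphaScreen signal indicates inhibition.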
# [8] = biological target: 3',5'-cyclic-AMP phosphodiesterase 4B (Homo sapiens) (UniProt Q07343); assay: qHTS Assay for Inhibitors of PDE-IV (AID 607; active = well fitted activation curve with a large enough effect in the main read-out, with a control signal flat, not every such curve was filed as active; also: % of control where 0% means no effect); conditions: HEK293 ACTOne CNG channel cells, membrane potential fluorescence; series mostly up to 22.9 µM
# Outline: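 Cell-based read-out of cAMP via a modified cyclic nucleotide-gated channel and membrane potential dye (535/590 nm) in HEK293 cells expressing PDE4 endogenously. Compounds tested up to 22.9 uM final; 100 uM RO 20-1724 reference.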
# Chain of Lysosomal acid glucosylceramidase (Homo sapiens) (P04062 whole entry, looked up): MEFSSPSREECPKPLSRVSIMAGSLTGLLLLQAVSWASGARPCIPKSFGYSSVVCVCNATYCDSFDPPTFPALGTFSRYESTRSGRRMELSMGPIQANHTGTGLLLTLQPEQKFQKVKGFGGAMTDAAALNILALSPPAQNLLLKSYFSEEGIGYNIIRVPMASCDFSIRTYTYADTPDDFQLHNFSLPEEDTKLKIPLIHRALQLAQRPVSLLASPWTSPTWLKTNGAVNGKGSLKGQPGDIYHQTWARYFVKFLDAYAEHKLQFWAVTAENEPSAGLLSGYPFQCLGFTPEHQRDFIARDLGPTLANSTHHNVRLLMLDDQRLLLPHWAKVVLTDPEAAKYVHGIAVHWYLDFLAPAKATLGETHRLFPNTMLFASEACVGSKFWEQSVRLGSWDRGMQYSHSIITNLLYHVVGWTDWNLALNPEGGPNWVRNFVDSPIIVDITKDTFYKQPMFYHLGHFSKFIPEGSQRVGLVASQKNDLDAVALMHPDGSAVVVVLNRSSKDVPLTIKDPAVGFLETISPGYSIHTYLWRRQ
# Chain of Glucocorticoid receptor (Homo sapiens) (P04150 whole entry, looked up, the tested form may be a part): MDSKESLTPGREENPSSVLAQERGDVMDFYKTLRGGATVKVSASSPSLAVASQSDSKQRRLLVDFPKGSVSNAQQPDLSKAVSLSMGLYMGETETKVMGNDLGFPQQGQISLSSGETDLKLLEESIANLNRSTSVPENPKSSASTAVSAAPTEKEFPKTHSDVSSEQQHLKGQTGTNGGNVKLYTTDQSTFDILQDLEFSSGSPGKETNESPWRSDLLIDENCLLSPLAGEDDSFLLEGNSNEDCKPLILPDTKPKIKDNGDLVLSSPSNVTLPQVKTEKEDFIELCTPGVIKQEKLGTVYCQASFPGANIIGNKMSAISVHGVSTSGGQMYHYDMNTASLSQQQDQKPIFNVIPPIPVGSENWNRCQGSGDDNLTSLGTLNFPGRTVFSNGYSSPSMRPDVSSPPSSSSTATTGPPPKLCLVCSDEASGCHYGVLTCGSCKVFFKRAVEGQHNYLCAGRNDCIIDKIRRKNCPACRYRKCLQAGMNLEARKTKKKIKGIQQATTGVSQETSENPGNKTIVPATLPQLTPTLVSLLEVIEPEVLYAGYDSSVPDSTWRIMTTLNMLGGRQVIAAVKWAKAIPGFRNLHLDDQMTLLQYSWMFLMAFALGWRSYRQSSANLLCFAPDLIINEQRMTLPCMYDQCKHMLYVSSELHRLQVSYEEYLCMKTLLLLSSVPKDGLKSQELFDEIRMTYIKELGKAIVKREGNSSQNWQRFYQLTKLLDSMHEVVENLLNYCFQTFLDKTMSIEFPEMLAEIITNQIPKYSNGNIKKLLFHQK
# Chain of 3',5'-cyclic-AMP phosphodiesterase 4B (Homo sapiens) (Q07343 whole entry, looked up): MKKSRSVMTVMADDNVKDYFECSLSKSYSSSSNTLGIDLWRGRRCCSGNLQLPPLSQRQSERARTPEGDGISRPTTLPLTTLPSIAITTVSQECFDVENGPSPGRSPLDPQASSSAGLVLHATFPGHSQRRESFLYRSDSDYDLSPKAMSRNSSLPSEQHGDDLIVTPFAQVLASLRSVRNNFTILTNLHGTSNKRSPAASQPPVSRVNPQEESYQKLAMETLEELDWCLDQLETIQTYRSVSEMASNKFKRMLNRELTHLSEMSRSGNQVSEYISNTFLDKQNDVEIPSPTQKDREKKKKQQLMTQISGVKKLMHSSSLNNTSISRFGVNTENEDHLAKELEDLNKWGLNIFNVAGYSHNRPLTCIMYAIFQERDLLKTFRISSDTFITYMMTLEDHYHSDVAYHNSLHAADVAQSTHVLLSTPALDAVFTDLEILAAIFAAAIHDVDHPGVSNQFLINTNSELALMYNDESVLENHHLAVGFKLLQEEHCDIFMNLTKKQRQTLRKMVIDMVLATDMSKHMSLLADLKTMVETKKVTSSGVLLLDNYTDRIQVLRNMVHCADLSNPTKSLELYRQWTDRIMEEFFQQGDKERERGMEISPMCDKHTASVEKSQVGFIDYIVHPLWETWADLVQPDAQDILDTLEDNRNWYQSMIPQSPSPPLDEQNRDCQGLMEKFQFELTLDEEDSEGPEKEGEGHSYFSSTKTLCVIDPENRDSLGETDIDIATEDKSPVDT
SMILES,Potency [1],"activity change, negative = inhibition [2]","activity change, negative = inhibition [3]","activity, negative = inhibition [4]",Potency [5],Potency [6],Potency [7],Potency [8]
COc1ccc(Br)c2c1C[C@H](C(=O)O)CC2,> 11.4 µM,12.4%,2.11%,-1.98%,> 46 µM,> 9.22 µM,inactive,inactive
O=C1c2cccc(O)c2C(=O)c2c(O[C@@H]3O[C@H](CO)[C@@H](O)[C@H](O)[C@@H]3O)cccc21,2.95 µM (active),29.9%,5.22%,8.12%,> 46 µM,> 9.22 µM,inactive,inactive
O=C(O)[C@H]1CCc2ccc3ccccc3c2[C@H]1c1cccc2ccccc12,> 11.4 µM,-12.8%,-25.8%,-8.82%,> 46 µM,> 9.22 µM,inactive,inactive
CNS(=O)(=O)c1ccccc1C(=N)c1ccccc1,> 11.4 µM,-4.6%,1.97%,0.878%,> 46 µM,> 9.22 µM,inactive,inactive
CC(=O)[C@H]1CC[C@@H]2[C@]1(C)CC=C1[C@]23C=C[C@]2(C[C@H](O)CC[C@@]12C)[C@H](C(=O)O)[C@@H]3C(=O)O,> 11.4 µM,-6.74%,13%,3.06%,> 46 µM,> 9.22 µM,inactive,inactive
O=S(=O)(O)n1ccnc1 (tested in a mixture with another compound),> 11.4 µM,-2.09%,6.55%,0.01%,> 46 µM,> 9.22 µM,inactive,inactive
O=S(=O)(c1cccc(C(F)(F)F)c1)N1c2ccccc2-n2cccc2[C@H]1c1cccnc1,> 11.4 µM,-23.2%,-6.39%,-6.23%,> 46 µM,> 9.22 µM,inactive,inactive
NNC(=O)CS(=O)(=O)Nc1ncccn1,> 11.4 µM,-0.0437%,3.94%,-3.75%,> 46 µM,> 9.22 µM,inactive,inactive
Cc1ccc(C)c([C@@H]2NC(=O)c3ccccc3N2)c1,> 11.4 µM,-2.78%,-14.2%,-1.94%,> 46 µM,> 9.22 µM,inactive,inactive
[N-]=[N+]=NC[C@@H]1O[C@@H](n2cnc3c(N)ncnc32)[C@@H]2O[C@@H]21,> 11.4 µM,8.89%,10.3%,-3.75%,> 46 µM,> 9.22 µM,inactive,inactive
CN1CCN(CC(=O)Nc2cccc3ccccc23)CC1,> 11.4 µM,-2.71%,5.99%,15.2%,> 46 µM,> 9.22 µM,inactive,inactive
CNC[C@@H](SC)c1ccc(O)c(O)c1,> 11.4 µM,1.24%,7.41%,21%,> 46 µM,> 9.22 µM,inactive,inactive
c1ccc(CCNCc2ccco2)nc1,> 11.4 µM,3.76%,-2.01%,1.92%,> 46 µM,> 9.22 µM,inactive,inactive
NCCOc1ccccn1,> 11.4 µM,10%,1.74%,-2.14%,> 46 µM,> 9.22 µM,inactive,inactive
O=c1c2ccccc2c2ccccc2c(=O)n1-c1cc2c3ccccc3ccc2c2ccccc12,> 11.4 µM,13.5%,2.31%,-7.32%,> 46 µM,> 9.22 µM,inactive,inactive
O=C1CSC(=S)N1/N=C\c1ccc(Cl)c([N+](=O)[O-])c1,> 11.4 µM,1.11%,6.49%,1.79%,> 46 µM,> 9.22 µM,inactive,inactive
NCCSc1nc(-c2ccccc2)c(-c2ccccc2)o1,> 11.4 µM,2.27%,-4.41%,-3.16%,> 46 µM,> 9.22 µM,inactive,inactive

SMILES,Potency [1],"activity change, negative = inhibition [2]","activity change, negative = inhibition [3]","activity, negative = inhibition [4]",Potency [5],Potency [6],Potency [7],Potency [8]
COC(=O)[C@@H]1C(O)[C@@H](C(=O)OC)[C@H](C)N(C)[C@@H]1C (some centres undefined),> 11.4 µM,3.71%,14.1%,-1.12%,> 46 µM,> 9.22 µM,inactive,inactive
O=C(O)CSCCc1ccccc1,> 11.4 µM,6.88%,-11.5%,16.8%,> 46 µM,> 9.22 µM,inactive,inactive
Nc1nc(SCC(=O)c2ccc(Br)cc2)c2[nH]cnc2n1,> 11.4 µM,-11.1%,23.5%,1.94%,> 46 µM,> 9.22 µM,inactive,inactive
O=C(O)C(F)(F)C(F)(F)C(F)(F)C(F)(F)C(=O)O,> 11.4 µM,-0.129%,6.75%,5.2%,> 46 µM,> 9.22 µM,inactive,inactive
O=C(O)CSc1ccc(N=C=S)cc1,> 11.4 µM,7.13%,27.9%,5.22%,> 46 µM,> 9.22 µM,inactive,inactive
CN(/N=C\c1ccccc1O)c1ccc2ccccc2n1,> 11.4 µM,-2.44%,-9.81%,1.98%,> 46 µM,> 9.22 µM,inactive,inactive
O=CNc1ncn[nH]1,> 11.4 µM,-1.52%,-0.432%,8.03%,> 46 µM,> 9.22 µM,inactive,inactive
N[C@@H](Cc1cccc([N+](=O)[O-])c1)C(=O)O,> 11.4 µM,-0.119%,0.16%,0.761%,> 46 µM,> 9.22 µM,inactive,inactive
N[C@@H](CSc1nc2ccccn2c1[N+](=O)[O-])C(=O)O,> 11.4 µM,-2.33%,9.56%,-1.41%,> 46 µM,> 9.22 µM,inactive,inactive
CC(C)[C@H](N=Cc1ccccc1O)C(=O)O,> 11.4 µM,-4.87%,4.44%,-0.012%,> 46 µM,> 9.22 µM,inactive,inactive
O=C(O)CCNCC(=O)O,> 11.4 µM,2.01%,0.769%,-2.35%,> 46 µM,> 9.22 µM,inactive,inactive
CO[C@@H]1/C=C\O[C@]2(C)Oc3c(C)c(O)c4c(O)c(c(CN5CCN(C)CC5)c(O)c4c3C2=O)NC(=O)/C(C)=C\C=C[C@@H](C)[C@@H](O)[C@H](C)[C@@H](O)[C@H](C)[C@H](OC(C)=O)[C@@H]1C,> 11.4 µM,-8.05%,7.34%,-6.61%,> 46 µM,> 9.22 µM,inactive,inactive
CN(C)CCN1C(=O)CC[C@]2(C)C1=CC[C@@H]1[C@@H]2CC[C@]2(C)[C@H]1CC[C@]2(C)O,> 11.4 µM,3.79%,-6.05%,6.79%,> 46 µM,> 9.22 µM,inactive,inactive
Nc1ccccc1N=Nc1c(S(=O)(=O)O)cc2cc(S(=O)(=O)O)cc(O)c2c1O,> 11.4 µM,-8.99%,-1.89%,-10.2%,> 46 µM,> 9.22 µM,inactive,inactive
O=S(=O)(c1ccccc1)N1CCN(S(=O)(=O)c2ccccc2)c2ccccc21,> 11.4 µM,-16.4%,-13.6%,-7.57%,> 46 µM,> 9.22 µM,inactive,inactive
C[N+](C)(N)Cc1nc(-c2ccc(Cl)cc2)no1,> 11.4 µM,3.76%,-6.01%,4.26%,> 46 µM,> 9.22 µM,inactive,inactive
